High-throughput results: PubChem, several laboratories
CYP2C19 inhib – human CYP2C19 inhibition | CYP2C19 Supersomes, luciferin-H EGE luminescence, 30 min | inhibition, % at 5 µM | P33261 | AID 778 | 96,000 tested, 21% active;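 active means CYP2C19 inhibition above a set limit at 5 µM in the primary screen, cut at about 50% in these data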;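 further: plate controls were negative control wells for no effect and 2.5 mM tranylcypromine positive control for full effect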
CYP2C19 activ – activators of human cytochrome P450 2C19. 96,000 tested, under 10 active. recombinant CYP2C19, luciferin-H EGE luminescence; hits give high values; 0 = fully inhibited enzyme, 1 = untreated enzyme. P33261. activation factor at 5 µM. AID 1025;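 active means activation factor of at least 2 at 5 µM in the primary screen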;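 further: 0 = wells with 2.5 mM tranylcypromine and 1 = vehicle-only wells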
CYP2C9 act – activators of human CYP2C9 | 96,000 tested, 1.4% active | AID 1024 | P11712 | activation factor at 5 µM | recombinant CYP2C9, luciferin-H conversion, luminescence; hits give high values; factor 1 = untreated enzyme, 0 = blocked;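 active means activation factor of 2 or more for CYP2C9 at a 5 µM dose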;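 further: 0 = sulfaphenazole-blocked wells and 1 = vehicle-only wells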
Cav3 T inh – human Cav3.2 channel inhibition, primary screen; O95180; Cav3.2-expressing cells, Fluo-4 calcium fluorescence FDSS; hits give low values; B-score at 10 µM; 100,000 tested, 4% active;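 active means single-dose well whose peak fluorescence ratio is a statistical outlier from its plate by either plate-standardised score or position-corrected B-score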
Target sequence (O95180 whole entry, looked up): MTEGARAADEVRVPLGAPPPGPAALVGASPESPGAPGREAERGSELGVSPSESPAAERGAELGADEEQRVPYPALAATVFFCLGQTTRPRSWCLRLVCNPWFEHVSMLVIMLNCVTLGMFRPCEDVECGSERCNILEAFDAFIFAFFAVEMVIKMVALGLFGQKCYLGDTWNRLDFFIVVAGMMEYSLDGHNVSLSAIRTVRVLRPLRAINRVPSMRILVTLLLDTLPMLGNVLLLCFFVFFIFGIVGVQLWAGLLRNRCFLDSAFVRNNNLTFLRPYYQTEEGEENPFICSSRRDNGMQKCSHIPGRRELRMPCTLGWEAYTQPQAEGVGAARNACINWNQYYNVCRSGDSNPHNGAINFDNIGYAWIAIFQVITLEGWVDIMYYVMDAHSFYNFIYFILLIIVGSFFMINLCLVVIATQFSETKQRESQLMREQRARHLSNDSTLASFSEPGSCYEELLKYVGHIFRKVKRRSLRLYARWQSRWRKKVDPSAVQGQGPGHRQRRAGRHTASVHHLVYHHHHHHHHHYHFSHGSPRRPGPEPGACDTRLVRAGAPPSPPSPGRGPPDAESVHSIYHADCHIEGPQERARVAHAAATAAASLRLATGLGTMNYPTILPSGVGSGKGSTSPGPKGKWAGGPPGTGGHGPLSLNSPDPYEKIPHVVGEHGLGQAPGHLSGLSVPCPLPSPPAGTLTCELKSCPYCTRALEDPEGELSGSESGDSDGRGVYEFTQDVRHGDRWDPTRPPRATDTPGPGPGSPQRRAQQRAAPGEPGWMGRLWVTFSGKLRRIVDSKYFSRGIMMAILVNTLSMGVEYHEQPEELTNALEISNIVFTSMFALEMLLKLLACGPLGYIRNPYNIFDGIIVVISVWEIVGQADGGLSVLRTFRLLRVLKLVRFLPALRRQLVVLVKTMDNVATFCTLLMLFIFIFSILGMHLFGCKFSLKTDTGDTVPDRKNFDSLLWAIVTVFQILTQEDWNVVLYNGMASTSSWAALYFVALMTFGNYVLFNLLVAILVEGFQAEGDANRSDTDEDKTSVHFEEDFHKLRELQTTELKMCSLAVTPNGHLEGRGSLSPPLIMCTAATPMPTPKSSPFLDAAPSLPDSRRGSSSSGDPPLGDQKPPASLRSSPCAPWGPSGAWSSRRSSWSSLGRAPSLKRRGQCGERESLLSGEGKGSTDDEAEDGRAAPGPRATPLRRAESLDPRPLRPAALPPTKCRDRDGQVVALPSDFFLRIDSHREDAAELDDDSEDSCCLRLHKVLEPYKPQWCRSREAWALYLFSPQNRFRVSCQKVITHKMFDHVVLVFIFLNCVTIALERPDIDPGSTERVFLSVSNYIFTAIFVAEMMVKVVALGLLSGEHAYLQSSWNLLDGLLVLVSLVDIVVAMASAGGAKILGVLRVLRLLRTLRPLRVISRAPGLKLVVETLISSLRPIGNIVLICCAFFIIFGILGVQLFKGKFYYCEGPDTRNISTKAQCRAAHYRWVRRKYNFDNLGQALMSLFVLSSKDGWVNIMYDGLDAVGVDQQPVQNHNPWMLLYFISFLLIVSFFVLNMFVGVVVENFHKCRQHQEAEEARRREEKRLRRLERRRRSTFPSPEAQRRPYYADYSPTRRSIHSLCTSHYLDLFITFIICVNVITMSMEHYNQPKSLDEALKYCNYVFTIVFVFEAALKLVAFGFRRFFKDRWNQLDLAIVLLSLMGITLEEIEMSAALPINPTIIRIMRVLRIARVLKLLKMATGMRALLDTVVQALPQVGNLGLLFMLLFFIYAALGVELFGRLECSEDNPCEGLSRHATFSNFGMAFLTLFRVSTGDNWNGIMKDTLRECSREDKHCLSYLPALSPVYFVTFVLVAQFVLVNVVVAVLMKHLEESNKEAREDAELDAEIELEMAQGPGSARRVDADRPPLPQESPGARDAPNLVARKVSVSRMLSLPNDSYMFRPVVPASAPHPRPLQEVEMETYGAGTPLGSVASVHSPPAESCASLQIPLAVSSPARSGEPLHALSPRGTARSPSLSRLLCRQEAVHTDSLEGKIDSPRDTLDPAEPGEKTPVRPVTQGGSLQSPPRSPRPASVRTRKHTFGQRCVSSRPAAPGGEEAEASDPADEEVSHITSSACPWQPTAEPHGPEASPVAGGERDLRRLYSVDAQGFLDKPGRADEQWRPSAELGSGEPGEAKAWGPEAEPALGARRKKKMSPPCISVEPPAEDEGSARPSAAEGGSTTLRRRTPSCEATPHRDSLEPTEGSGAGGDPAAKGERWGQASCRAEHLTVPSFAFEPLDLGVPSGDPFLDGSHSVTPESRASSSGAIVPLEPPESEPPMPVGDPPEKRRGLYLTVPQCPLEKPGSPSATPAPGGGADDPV
CYP2C9 inh – blocks human cytochrome P450 2C9. P11712. CYP2C9 Supersomes, luciferin-H conversion, luminescence. inhibition, % at 5 µM. 96,000 tested, 20% active. AID 777;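 active means blocking of liver enzyme CYP2C9 beyond about 50% at 5 µM, limit read from the data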
An asterisk follows results filed as active; / = no result given. The list is not random: actives were taken first. Their share in the collection is about 27%.

SMILES | CYP2C19 inhib | CYP2C19 activ | CYP2C9 act | Cav3 T inh | CYP2C9 inh
CSC1=C(C#N)C(CC(C)C)C2=C(CCCC2=O)N1 (stereo not given) | 34.6 | 0.7 | 0.8 | 0.734 | 21.9
CCc1ccc(CNCCSc2nnnn2C)cc1 | 70.2* | 0.3 | 0.9 | 0.687 | 6.6
COC(=O)c1cc(OC)c(OC)cc1NC(=O)CC1CCCCC1 | 22.7 | 0.8 | 0.5 | -1.14 | 51.1*
CC1CCCCN1Cc1c(C#N)c2ccccc2n1C (stereo not given) | 52.4* | 0.5 | 1 | -0.271 | -2.2
CCOC(=O)c1c(C)[nH]c(C(=O)OCC(=O)N2CCN(S(=O)(=O)c3ccccc3)CC2)c1C | 0.2 | 1 | 1 | 0.0819 | -3.3
COCCCN1C(=O)c2[nH]nc(-c3ccccc3O)c2C1c1cccc(Cl)c1 (stereo not given) | 40.2 | 0.6 | 0.6 | -6.45* | 35.1
CCOC(=O)CSc1nc2ccccc2c(=O)n1CC1CCCC1 | / | / | / | -3.47* | /
CCCN1Cc2cccc(C(=O)Nc3ccc4c(c3)OCCO4)c2C1=O | 80.9* | 0.2 | 0.1 | -0.0693 | 92.0*
COc1ccc(C(C(=O)NC2CCCC2)N(Cc2ccc(C)cc2)C(=O)c2ccn[nH]2)cc1OC (stereo not given) | 12.9 | 0.9 | 0.8 | 2.12 | 19.6
O=C(COC(=O)c1ccccn1)Nc1c(Cl)cccc1Cl | 37.5 | 0.6 | 1.1 | 0.246 | -5.3
O=C(COc1ccccc1)N1CCN(c2nnc(-c3ccccc3)c3ccccc23)CC1 | 74.3* | 0.3 | 0.3 | -2.44 | 74.2*
N#Cc1c(C(F)(F)F)cc(-c2cccs2)nc1SCc1cccnc1 | 57.1* | 0.4 | 0.2 | / | 75.1*
COC(=O)C1=C(C(=O)OC)[C@@H]2N(C)c3ccccc3[C@@]23C[C@@H](CO)N(C(=O)NCCBr)C3=N1 | / | / | / | -3.71 | /
COc1ccc(S(=O)(=O)NN=C2CCCCC2)cc1 | 1.9 | 1 | 0.9 | 0.549 | 7.2
CCOC(=O)C1=C(Cc2ccc(C)cc2)C(=O)c2ccccc2C1=O | 73.7* | 0.3 | 0.4 | -2.82 | 61.0*
Cc1cc(NC(=O)c2ccco2)ncc1NC(=O)Cc1ccccc1 | 1.9 | 1 | 0.9 | -0.25 | 10.5
CC1=C(C(N)=O)C(c2ccco2)C(C(N)=O)=C(C)N1 | 6.1 | 0.9 | 1 | -0.817 | 1.1
Nc1ccc(CCc2nc3ccccc3o2)cc1 | 96.0* | 0 | 0.2 | -0.0335 | 75.9*
Cc1ccc(OCc2nnc(NC(=O)c3ccco3)s2)c(C)c1 | -10.9 | 1.1 | 0.8 | 1.45 | 20.3
CCc1nc2c(nnn2Cc2ccc(F)cc2)c(=O)[nH]1 | 87.5* | 0.1 | 0.9 | / | 10.2
O=C(c1cc2c(s1)CCCC2)N1CCN(Cc2ccc3c(c2)OCO3)CC1 | 35.6 | 0.6 | 0.9 | -3.92* | 13.0
CCN1CCN(C(C)C(=O)Nc2c(C)n(C)n(-c3ccccc3)c2=O)CC1 (stereo not given) | -10.2 | 1.1 | 1.1 | 0.483 | -10.2
COc1ccc(OC)c(/C=N/NC(=O)CCCC(=O)Nc2cccc(Br)c2)c1 | 35.0 | 0.7 | 0.2 | -2.09 | 75.4*
COc1ccc(C2CC(=O)c3c(C)nc(N4CCN(Cc5ccccc5)CC4)nc3C2)cc1OC (stereo not given) | 91.0* | 0.1 | 0 | -3.77 | 99.7*
CN=C(c1ccco1)n1c(=S)nc(-c2ccco2)n(C)c1=S | 78.6* | 0.2 | 0.3 | 0.0475 | 65.8*
SMILES | CYP2C19 inhib | CYP2C19 activ | CYP2C9 act | Cav3 T inh | CYP2C9 inh
CCN(CC)c1ncccc1C(=O)NCc1cccs1 | 98.8* | 0 | 0.4 | 0.0282 | 64.7*
Cc1ccc(-c2cn(S(=O)(=O)c3cccc4nsnc34)nc2N)cc1 | 88.9* | 0.1 | 0.3 | -7.76* | 69.0*
CC(C)(C)OC(=O)NCCCC1=CC2=CC(=O)C(C)(O)C(=O)C2=CO1 (stereo not given) | / | / | / | 0.2 | /
O=S(=O)(c1ccc(S(=O)(=O)N2CCN(Cc3ccccc3)CC2)cc1)N1CCOCC1 | -3.2 | 1 | 0.9 | 0.0135 | 6.3
Cc1nc2ccc(S(=O)(=O)Nc3ccccc3C)cc2s1 | 97.2* | 0 | 0.3 | -0.249 | 69.6*
CCSc1nnc(NC(=O)CSc2nccn2-c2cccc(C)c2C)s1 | 34.7 | 0.7 | 0.3 | -7.08* | 69.9*
COc1ccccc1N1CCN(c2nc3ccccc3nc2C(C#N)C(=O)OC(C)C)CC1 (stereo not given) | 33.7 | 0.7 | 0.3 | -8.53* | 66.3*
Cc1ccc2c(c1)NC(=O)C(CC(=O)N(C)Cc1ccccc1)O2 (stereo not given) | 38.2 | 0.6 | 1.1 | -1.35 | -7.5
COC(=O)CC/C(O)=C1/C(=N)CC(C)(C)CC1=O | 0.2 | 1 | 1 | 0.416 | 3.4
